In all, about 330,000 compounds went through this assay and about 1,900 (0.58%) were called active. Roughly 4% stayed inconclusive and do not appear here. Cut-off read from the data, not from the text of the source: inconclusive = inhibition above about 70% without an active follow-up result; inactive = below that. The list is a sample of the results. Results with a measured potency or affinity are listed apart.
assay: M. tuberculosis growth inhibition, HTS (AID 449762);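 note: bacterial growth assessed after seven days of incubation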; settings: M. tuberculosis H37Rv growth inhibition, 7H9 media; at 25 µM; active compounds read high

| Compound | inhibition |
| --- | --- |
| CCOc1ccc(C2/C(=C(/O)c3ccc(S(=O)(=O)N4CCCCC4)cc3)C(=O)C(=O)N2CCCOC)cc1OC (stereo unspecified) | -12.5% (inactive) |
| COc1ccc(N(C(C)C(=O)NN=C2CCCC2)S(C)(=O)=O)cc1 (stereo unspecified) | -2.55% (inactive) |
| COc1ccc(-n2ccnc2)cc1 | 1.26% (inactive) |
| Cc1ccc2cccc(Oc3ncnc4sc(C)c(C)c34)c2n1 | 42% (inactive) |
| COc1ccc2oc(C(=O)OCC(=O)Nc3cc(S(=O)(=O)N4CCOCC4)ccc3OC)c(C)c2c1 | 0.56% (inactive) |
| COc1ccccc1C(=O)NNC(=O)C(=O)NC(C)C | 61.6% (inactive) |
| Cc1ccc2nc(SCc3nc4c(cnn4-c4ccccc4)c(=O)[nH]3)[nH]c2c1 | 0.73% (inactive) |
| Cc1ccc(-c2nc3ccccc3s2)cc1NC(=S)NC(=O)/C=C/c1ccco1 | -2.81% (inactive) |
| Cc1ccc(-c2nc3ccccc3o2)cc1NC(=S)NC(=O)/C=C/c1ccco1 | -10.3% (inactive) |
| CCOC(=O)[C@H]1[C@H]2COc3ccccc3[C@@H]2N2C(=O)c3cc(F)c(F)cc3NC(=O)[C@@]12C | -2.93% (inactive) |
| CC(C)NS(=O)(=O)c1ccc(OCC(=O)NCC2CCCO2)c(Cl)c1 (stereo unspecified) | -3.59% (inactive) |
| COc1ccc(NC(=O)c2c(Cl)nc3ccccn23)cc1 | 9.69% (inactive) |
| CC(C)(C)c1ccc(C(=O)OCCNC(=O)c2c(Cl)nc3ccccn23)cc1 | -5.57% (inactive) |
| CSc1ccccc1C(=O)N1CCN(c2cccc(Cl)c2)CC1 | -1.96% (inactive) |
| O=S1(=O)CCC(n2ncc3c2/C(=C/c2ccccc2)CC3)C1 (stereo unspecified) | 4.34% (inactive) |
| Cn1c(CNC(=O)c2ccco2)nnc1SCC(=O)c1ccc(F)cc1 | -2.19% (inactive) |
| O=C(Nc1ccccc1)C1=C[C@H](C2CCCCC2)C[C@H](OCc2ccc(CO)cc2)O1 | 8.7% (inactive) |
| O=C(Nc1ccccc1)C1=C[C@@H](C2CC2)C[C@@H](OCc2ccc(CO)cc2)O1 | 5.14% (inactive) |
| O=C(c1cc(-c2ccncc2)nc2ccccc12)N1CCN(Cc2ccccc2)CC1 | -9.48% (inactive) |
| Cc1ccccc1CN1CCN(C(=O)c2cc(-c3ccncc3)nc3ccccc23)CC1 | 12.1% (inactive) |
| C[C@H]1CC[C@]2(O[C@H](CCO)C[C@H](O)[C@H]2O)O1 | 3.36% (inactive) |
| O=C(Nc1cc(F)ccc1F)C1CCCO1 (stereo unspecified) | -6.27% (inactive) |
| Cc1ccc(C(=O)Nc2ccc([N+](=O)[O-])cn2)o1 | -6.44% (inactive) |

| Compound | inhibition |
| --- | --- |
| C=CCc1c(C)nc(SC)nc1Nc1ccc(C)cc1 | 56% (inactive) |
| C=CCc1c(C)nc(SC)nc1Nc1ccc(C(=O)O)cc1 | -7.64% (inactive) |
| Cc1cccc(C(=O)NCc2nnc(SCC(=O)N3CCN(c4ccccc4)CC3)n2C)c1 | 0.25% (inactive) |
| CSc1ncc(C(=O)Nc2ccccc2Cl)c(C)n1 | 6.57% (inactive) |
| CSc1ncc(C(=O)Nc2ccccc2C)c(C)n1 | 58.1% (inactive) |
| Cc1ccc(NC(=O)COC(=O)CCn2c(C)csc2=O)cc1S(=O)(=O)N1CCOCC1 | -2.47% (inactive) |
| O=[N+]([O-])c1ccc(Nc2ccc(Cl)cc2)nc1 | 25.4% (inactive) |
| O=C(O)c1ccc(Nc2ncc([N+](=O)[O-])cc2[N+](=O)[O-])cc1 | 3.64% (inactive) |
| O=C(COC(=O)c1ccccc1Br)Nc1ccc2[nH]c(=O)[nH]c2c1 | -0.67% (inactive) |
| CS(=O)(=O)c1ccccc1-c1nnc(NC(=O)C2=COCCO2)o1 | 0.09% (inactive) |
| Cc1ccc(C)c(-c2csc(NC(=O)C3=COCCO3)n2)c1 | 65% (inactive) |
| Cc1c(NS(=O)(=O)c2cccc(C(=O)OCC(=O)N(C)C3CCCCC3)c2)c(=O)n(-c2ccccc2)n1C | -13.2% (inactive) |
| NC(=S)NCc1cccnc1 | -5.18% (inactive) |
| CCOc1ccc(C(=O)NC(=S)NCc2cccnc2)cc1 | -0.27% (inactive) |
| CCCOc1ccc(C(=O)NCc2cccnc2)cc1 | 1.16% (inactive) |
| S=C(NCc1cccnc1)NCc1cccnc1 | -1.16% (inactive) |
| C[C@H](CO)N1C[C@H](C)[C@@H](CN(C)S(=O)(=O)c2cn(C)cn2)Oc2ccc(NC(=O)Nc3ccc4c(c3)OCO4)cc2C1=O | 3.14% (inactive) |
| COc1cccc(C2=NN(C(=O)c3ccc(C)o3)C(O)(C(F)(F)F)C2)c1 (stereo unspecified) | 3.82% (inactive) |
| Cc1coc2cc3oc(=O)c(CCC(=O)NCCCN4CCCC4=O)c(C)c3cc12 | -8.05% (inactive) |
| CN(C(=S)Nc1ccc(F)cc1)C1(c2ccccc2Cl)CCCCC1=O (stereo unspecified) | -2.19% (inactive) |
| O=C(O)COc1ccccc1/C=N/NC(=O)C(O)c1ccccc1 (stereo unspecified) | -3.84% (inactive) |
| Brc1ccc(-c2csc(-c3c[nH]c4ccccc34)n2)cc1 | 20.1% (inactive) |
| c1ccc2c(-c3csc(-c4ccncc4)n3)c[nH]c2c1 | 2.11% (inactive) |

| Compound | inhibition |
| --- | --- |
| CCCC(C)NC(=O)COC(=O)c1ccc(Cl)c(S(N)(=O)=O)c1 (stereo unspecified) | -0.98% (inactive) |
| N#CCOC(=O)c1c2c(nc3ccccc13)CCC2 | 1.84% (inactive) |
| CN(Cc1ccccc1)C(=S)NC(=O)c1ccc(-c2ccccc2)cc1 | 26.7% (inactive) |
| C=CCN(CC=C)C(=S)NC(=O)/C=C/c1ccccc1 | -2.7% (inactive) |
| O=C(/C=C/c1ccc(OC2CSC2)cc1)c1ccc(Cl)cc1 | 11.9% (inactive) |
| COc1cccc(-c2nn(C)c3sc(C(=O)Nc4ccc5c(c4)OCCO5)cc23)c1 | 3.01% (inactive) |
| COCCNC(=O)c1cc2c(-c3ccccc3F)nn(C)c2s1 | 12.7% (inactive) |
| COc1ccc(C2/C(=C(/O)c3ccc(F)cc3)C(=O)C(=O)N2CCCN2CCOCC2)cc1OC (stereo unspecified) | -2.8% (inactive) |
| Cn1c(C(F)(F)F)nc2c(=O)oc3ccccc3c21 | 66.9% (inactive) |
| Cc1nc2c(=O)oc3ccccc3c2n1-c1ccccc1 | -4.41% (inactive) |
| COc1cc(Cl)ccc1NC(=S)N(CCCN1CCOCC1)Cc1cn(C)c2ccccc12 | -4.57% (inactive) |
| O=C(Nc1ccc(Oc2ccc3c(c2)C(=O)N(c2ccc(O)cc2)C3=O)cc1)c1cccs1 | 2.92% (inactive) |
| CCCNc1nc(C)cc(-c2cc(C(=O)Nc3ccccc3)on2)n1 | 28.1% (inactive) |
| COCCNc1nc(-c2cc(C(=O)Nc3ccccc3)on2)cc(C(C)C)n1 | 14.4% (inactive) |
| COC(=O)C1CCCCN1C(=O)CCc1nnc(CCc2c[nH]c3ccccc23)o1 (stereo unspecified) | 0.08% (inactive) |
| CCCCNC(=O)c1ccc(N2CCC3(CC2)OCCO3)c([N+](=O)[O-])c1 | -3.04% (inactive) |
| COCCNC(=O)c1ccc(N2CCC3(CC2)OCCO3)c([N+](=O)[O-])c1 | -3.57% (inactive) |
| N#C[C@@H]1[C@@H]2C(=O)N(c3ccc4c(c3)OCCO4)C(=O)[C@@H]2C2c3ccccc3C=CN21 (stereo partly specified) | -6.97% (inactive) |
| CCn1c(SCC(=O)Nc2cc(C(C)(C)C)nn2-c2ccccc2)nnc1-c1cccs1 | -2.18% (inactive) |
| O=C(C1CCC(CNc2nc(=S)[nH]c3ccccc23)CC1)N1CCN(c2ccccn2)CC1 (stereo unspecified) | 6.46% (inactive) |
| COc1cccc(N2CCN(C(=O)CCCCCNc3nc(=S)[nH]c4ccccc34)CC2)c1 | 13.8% (inactive) |
| CCOC(=O)c1ccc(-c2c(-c3ccccc3OC)sc3cc4c(cc23)OCO4)cc1F | 6.83% (inactive) |
| O=C(Cc1c(F)cccc1Cl)Nc1ccc(S(=O)(=O)N2CCOCC2)cc1 | -7.05% (inactive) |

| Compound | inhibition |
| --- | --- |
| CCOC(=O)CNC(=O)CNC(=O)c1nn(-c2ccc(OC)c(OC)c2)c(=O)c2ccccc12 | 23.4% (inactive) |
| CCOC(=O)N1CCN(C(=O)CNC(=O)c2nn(-c3ccc(OC)c(Cl)c3)c(=O)c3ccccc23)CC1 | 7.01% (inactive) |
| O=C(c1ccccc1N(Cc1ccccc1)S(=O)(=O)c1ccccc1)N1CCOCC1 | -3.28% (inactive) |
| Cn1c(=O)n(C)c2cc(NC(=O)COc3ccc(F)cc3)ccc21 | -1.78% (inactive) |
| O=C1CCN(CCc2ccccc2)CCN1[C@H](CSc1ccccc1)c1ccccc1 | 21.9% (inactive) |
| c1ccc2c(c1)ncn2-c1ncnc2sc3c(c12)CCCC3 | 7.95% (inactive) |
| CC(O)CNc1nc2sc3c(c2c(=O)n1CCc1ccccc1)CCCCC3 (stereo unspecified) | -3.46% (inactive) |
| O=C(COc1ccccc1Cl)Nc1ccc2c(c1)C(=O)NC2=O | -3.92% (inactive) |
| CCOC(=O)COc1ccc2c(c1)C(=O)CC(C)(C)O2 | 54.7% (inactive) |
| CC1(C)CC(=O)c2cc(OCC(=O)NCc3cccnc3)ccc2O1 | -4.88% (inactive) |
| COc1ccc2c(c1OC)C(=O)N1C2SC(C)(C)[C@H]1C(=O)NC(C)C (stereo partly specified) | -6.91% (inactive) |
| COc1ccc(-c2cc3nc[nH]c(=O)c3s2)cc1 | 65.4% (inactive) |
| COc1ccc(-c2cc3nc(C)n(N)c(=O)c3s2)cc1 | -2.06% (inactive) |
| COc1ccc(CC(=O)Nc2nc(C)cs2)cc1OC | 0.84% (inactive) |
| O=C(C1CCC(=O)N(C2CCCCCC2)C1)N1CCN(c2ccccc2Cl)CC1 (stereo unspecified) | 1.52% (inactive) |
| Cc1ccccc1N1CCN(C(=O)C2CCC(=O)N(C3CCCC3)C2)CC1 (stereo unspecified) | 2.89% (inactive) |
| CN(C)S(=O)(=O)c1ccc(C(=O)/C=C/c2cccnc2)cc1 | 18.5% (inactive) |
| Cc1cccc2c1N(CCOc1ccc(C(C)(C)C)cc1)C(=O)C2=O | 4.9% (inactive) |
| Cc1ccc(OCCCN2C(=O)C(=O)c3cccc(C)c32)cc1 | 9.09% (inactive) |
| COc1ccc(N2CCN(C(=O)CCc3nnc4ccc(N5CCOCC5)nn34)CC2)cc1 | -1.82% (inactive) |
| COc1cc(N)c(Cl)cc1C(=O)NC1CN2CCC1CC2 (stereo unspecified) | 4.28% (inactive) |
| CCOc1cc(N)c(Cl)cc1C(=O)NCC1CN(Cc2ccc(F)cc2)CCO1 (stereo unspecified) | -1.66% (inactive) |

— PubChem BioAssay AID449762 (Southern Research Specialized Biocontainment Screening …, 2010)
